Data published in PubChem BioAssay AID743255 (National Center for Advancing Translational Sciences (NCATS), 2014).
Hit rate of the full screen: of about 390,000 compounds, about 910 (0.23%) were called active. Where a call stands in place of a potency, no number is given. About 5% were inconclusive and are not listed. This is one part of a sample in which actives are shown more often than they occur. Calls follow the shape of the dose curve; as a rule, active = well fitted inhibition curve with a large enough effect; inconclusive = small, poorly fitted or top-dose-only effect; inactive = no such curve, though single readings can be large or run the other way.

Biological target: Ubiquitin carboxyl-terminal hydrolase 1 (Homo sapiens) (UniProt O94782)
Assay: Inhibitors of USP1/UAF1: Primary Screen; also: nearly all actives have a fitted effect of over 60% in size
Details: recombinant USP1/UAF1, Ub-Rhodamine cleavage fluorescence; series mostly up to 57.1 µM
Text: Deubiquitinating enzymes (DUBs) are a class of enzymes that can cleave isopeptide bond formed between the C-terminal carboxylate of ubiquitin and a lysine side-chain amino group on the target protein. Among them, ubiquitin specific proteases (USPs) constitute the largest DUB family. Human USPs are emerging as promising targets for pharmacological intervention because of their connection to a number of human diseases, including prostate, colon and breast cancer (1, 2), pediatric acute lymphoblastic leukemia (3), and familial cylindromatosis (4). The advantage of inhibiting USPs lies in the potential specificity of therapeutic intervention that can lead to better efficacy and reduce nonspecific side effects. In a collaboration between the University of Delaware and the NIH Chemical Genomics Center, a high-throughput screen assay was developed to screen for USP1/UAF1 inhibitors. This miniaturized assay has a fluorescent read-out and is used to screen the NIH Molecular Libraries Small Molecule Repository (MLSMR) in order to identify a small molecule that inhibits USP1. NIH Chemical Genomics Center [NCGC] NIH Molecular Libraries Probe Centers Network [MLPCN] MLPCN Grant: DA030552 Assay Submitter (PI): Zhihao Zhuang, University of Delaware 1. Priolo, C., et al. (2006) The isopeptidase USP2a protects human prostate cancer from apoptosis. Cancer Res 66, 8625-8632 2. Popov, N., et al. (2007) The ubiquitin-specific protease USP28 is required for MYC stability. Nat Cell Biol 9, 765-774 3. De Pitta, C., et al. (2005) A leukemia-enriched cDNA microarray platform identifies new transcripts with relevance to the biology of pediatric acute lymphoblastic leukemia. Haematologica 90, 890-898 4. Kovalenko, A., et al. (2003) The tumour suppressor CYLD negatively regulates NF-kappaB signalling by deubiquitination. Nature 424, 801-805
3 microliters of reagents (buffer in columns 3 and 4 as negative control and 1nM USP1/UAF1 complex in columns 1, 2, and 5-48) are dispensed into Greiner black solid bottom 1536-well assay plates. Compounds are then transferred via Kalypsys pin tool equipped with 1536-pin array (10nl slotted pins, V&P Scientific, San Diego, CA). Following an incubation step of 15 min at room temperature, 1ul of Ub-Rho substrate (150nM final concentration) is added to initiate the reaction. The plates are immediately centrifuged at 1000 rpm for 15 seconds, and subsequently transferred to a ViewLux high-throughput CCD imager (PerkinElmer) wherein kinetic measurements of fluorescence are acquired using 480 nm excitation/540 nm emission filter set (6 reads every 60 seconds, see Table 1). All reagents are diluted in an assay buffer consisting of 50mM HEPES (pH 7.8), 0.5mM EDTA, 0.1 mg/ml BSA, 1mM TCEP, and 0.01% Tween-20.
Potency is read from the fitted curve at half-maximal effect.

Sequence of Ubiquitin carboxyl-terminal hydrolase 1 (Homo sapiens) (O94782 whole entry, looked up): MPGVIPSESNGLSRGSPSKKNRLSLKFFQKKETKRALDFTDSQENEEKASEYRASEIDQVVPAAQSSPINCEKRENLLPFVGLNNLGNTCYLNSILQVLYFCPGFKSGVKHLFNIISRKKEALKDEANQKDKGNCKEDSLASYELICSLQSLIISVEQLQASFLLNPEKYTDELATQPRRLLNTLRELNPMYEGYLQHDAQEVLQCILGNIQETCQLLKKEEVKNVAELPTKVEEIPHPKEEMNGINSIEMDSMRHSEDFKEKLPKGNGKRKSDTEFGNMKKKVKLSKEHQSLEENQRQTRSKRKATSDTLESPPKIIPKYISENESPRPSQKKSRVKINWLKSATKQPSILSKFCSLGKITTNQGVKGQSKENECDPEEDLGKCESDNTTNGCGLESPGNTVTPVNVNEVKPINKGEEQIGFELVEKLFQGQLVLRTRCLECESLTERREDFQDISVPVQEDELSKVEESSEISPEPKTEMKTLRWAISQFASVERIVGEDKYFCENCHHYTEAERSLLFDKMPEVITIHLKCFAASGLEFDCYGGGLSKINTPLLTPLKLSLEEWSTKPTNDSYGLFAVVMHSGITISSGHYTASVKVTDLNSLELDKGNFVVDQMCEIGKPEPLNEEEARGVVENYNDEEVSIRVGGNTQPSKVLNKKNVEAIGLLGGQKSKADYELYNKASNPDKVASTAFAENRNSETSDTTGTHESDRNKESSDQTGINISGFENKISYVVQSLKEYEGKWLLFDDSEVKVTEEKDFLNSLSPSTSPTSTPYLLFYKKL

| Compound | Potency |
| --- | --- |
| Cc1cc(C)c2sc(NC(=O)c3ccc(S(=O)(=O)N4CCCC4)cc3)nc2c1 | inactive |
| Oc1ccc(N=Cc2sc3ccccc3c2Cl)cc1 | 25.1 µM (active) |
| COc1ccc(OC)c2sc(N3CCN(C(=O)C4COc5ccccc5O4)CC3)nc12 (stereo unspecified) | inactive |
| CSc1nn(Cc2cccc(C)c2)c(N)c1S(=O)(=O)c1ccccc1 | inactive |
| O=C(CN1CCN(Cc2ccc(Cl)cc2)C1=O)NCc1ccc(F)cc1 | inactive |
| Cc1ccc(Cl)cc1N(C)C(=O)C1CCCN(c2ncnc3onc(-c4ccc(F)cc4)c23)C1 (stereo unspecified) | inactive |
| CCOC(=O)c1cnc2c(C)cc(C)cc2c1Nc1ccc(N2CCOCC2)cc1 | inactive |
| CC(=O)N(C1=C(Cl)C(=O)c2ccccc2C1=O)c1ccc(C(=O)O)cc1 | 14.1 µM (active) |
| O=C(NCc1ccccc1)c1cc(-c2cccc(Cl)c2)on1 | inactive |
| COCCn1c(N)c(NCc2ccccc2)c(=O)[nH]c1=O | inactive |
| Cc1cc2nc3c(=O)n(Cc4ccccc4)c(=O)[nH]c3nc2cc1N | 25.1 µM (active) |
| CCCSc1ncc(Cl)c(C(=O)Nc2c(C(=O)Nc3ccccc3)oc3ccccc23)n1 | inactive |
| O=C(CSc1oc(-c2ccc(F)cc2)nc1S(=O)(=O)c1ccc(Br)cc1)NC1CCCCC1 | inactive |
| CCC(C)N1C(=O)S/C(=C/c2ccc(Sc3nc4ccccc4[nH]3)o2)C1=O (stereo unspecified) | inactive |
| CCSc1nnc(NC(=O)c2cc(=O)c3cc(C)c(C)cc3o2)s1 | inactive |
| Cc1ccc2onc(CC(=O)N3CCN(c4ccc(Cl)cc4)CC3)c2c1 | inactive |
| O=C(CSCc1cnn(-c2ccccc2)c1-n1cccc1)NCc1ccccc1Br | inactive |
| CCCCOc1ccc(C(=O)N2CC(=O)Nc3ccc(Br)cc3C2c2ccc(F)cc2)cc1 (stereo unspecified) | inactive |
| Cc1cc(C)c(/C=C2\C(=O)Nc3ccccc32)[nH]1 | 25.1 µM (active) |
| Cc1ccc(-c2nc3ccccn3c2Nc2c(C)cccc2C)o1 | inactive |
| CCc1nc2cccnc2n1-c1ccc(CC(=O)Nc2c(C)cccc2C)cc1 | inactive |
| COc1ccc(-n2c(SC)nc3sc4c(c3c2=O)CCN(C(C)=O)C4)cc1 | inactive |
| CCCN1CCc2nc(N3CCN(C)CC3)ncc2C1 | inactive |

| Compound | Potency |
| --- | --- |
| O=C(/C=C/c1ccc(N2CCOCC2)cc1)c1ccccc1 | 25.1 µM (active) |
| Cc1cccc(N2CCN(C(=O)CCSCc3ccccc3F)CC2)c1C | inactive |
| COc1ccc(S(=O)(=O)Nc2cc3c(C(=O)OC(C)C)c(C)oc3c3ccccc23)cc1 | inactive |
| CCCCCCc1cc2cc(-c3nnc(-c4ccccc4)o3)c(=O)oc2cc1O | 8.91 µM (active) |
| O=C(OCc1cc(=O)n2nc(C3CC3)sc2n1)c1ccccc1Cl | inactive |
| CCc1nc(-c2cc(S(=O)(=O)N3CCN(c4ccc(OC)cc4)CC3)ccc2OC)no1 | inactive |
| CCc1ccc(CNC(=O)c2cc3c(=O)n(CC)c4ccccc4c3s2)cc1 | inactive |
| COc1ccc(NS(=O)(=O)c2ccc(N3CCOCC3)c(NC(=O)c3ccccc3Br)c2)cc1 | inactive |
| COc1ccc(OC)c(-c2noc(N3CCN(c4cc(Cl)ccc4C)CC3)n2)c1 | inactive |
| COC(=O)c1ccc(NC(=O)c2cc(S(=O)(=O)N3CCC(C)CC3)cn2C)cc1 | inactive |
| O=C(CCl)N(Cc1cccc([N+](=O)[O-])c1)c1cccc(Cl)c1 | inactive |
| CC(C)NC(=O)c1nn(-c2ccccc2F)nc1CO | inactive |
| COc1cccc(C(=O)Nc2ccc3oc(-c4ccc5ccccc5c4)nc3c2)c1 | inactive |
| CCc1cccc(NC(=O)CN(c2ccc(C)c(C)c2)S(=O)(=O)c2ccsc2C(=O)OC)c1 | inactive |
| COc1cccc(CNC(=O)CCC(=O)N2CC3CCCN3c3ccccc32)c1 (stereo unspecified) | inactive |
| CCN(CC)c1ccc(C2C(C(N)=O)=C(C)Nc3nc(SCc4ccccc4)nn32)cc1 (stereo unspecified) | inactive |
| Cc1ccc(S(=O)(=O)/N=C2\C=C(NS(=O)(=O)c3ccc(C)cc3)C(=O)c3ccccc32)cc1 | 20 µM (active) |
| Cc1ccc(CNC(=O)CSc2c3c(nc4cc(Cl)ccc24)CCCC3)cc1 | inactive |
| O=C(O)c1ccc(Cn2c(SCc3ccc(F)cc3)nc3ccncc32)cc1 | inactive |
| CCCN(CCC)C(=O)Cn1c(=O)n(-c2ccc(Cl)cc2)c(=O)c2c3c(sc21)CCCCC3 | inactive |
| COc1ccc(Cc2nc3ccc(C(=O)NCc4ccc(OC)cc4OC)cc3o2)cc1 | inactive |
| Oc1ccc2ccc3cccc[n+]3c2c1 | 28.2 µM (active) |
| CC(=O)N1c2ccc(S(=O)(=O)N3CCCCCC3)cc2CC1C(=O)NCc1ccccc1C (stereo unspecified) | inactive |

| Compound | Potency |
| --- | --- |
| COc1ccc(NC(=O)C2CCN(c3ccc(Sc4ccc(C)cc4)nn3)CC2)c(OC)c1 | inactive |
| Cc1ccc(OC(=O)CSc2nnc(-c3cccs3)o2)cc1 | inactive |
| Cn1c(COc2ccccc2C(C)(C)C)nc2ccccc21 | inactive |
| CCN(c1ncnc2c1cnn2-c1ccc(C)cc1)C1CCCCC1 | inactive |
| Cc1ccc(OCC(=O)Nc2ccc(Cl)c(-c3nc4ccccc4[nH]3)c2)cc1C | inactive |
| CCOC(=O)c1ccc(NC2=CC(c3ccc(OCC)cc3)N(c3ccc(C(=O)OCC)cc3)C2=O)cc1 (stereo unspecified) | inactive |
| COc1cc(OC)c(OC)cc1/C=C/c1nc2ccccc2c(=O)n1-c1ccc(Br)c(C)c1 | inactive |
| C#CCOCCOCCOCCNc1nc(N2CCOCC2)nc(N2CCN(C(=O)[C@H](Cc3ccc(O)cc3)n3cc(CCO)nn3)CC2)n1 | inactive |
| Oc1c(C=Nc2cccc3nsnc23)ccc2ccccc12 | 25.1 µM (active) |
| C[n+]1ccc(/C=C/c2c[nH]c3ccccc23)cc1 | 28.2 µM (active) |
| Cc1c(C(=O)N2CCCC2)oc2c1-c1nn(CC(=O)NCc3ccc(OC(C)C)cc3)cc1CC2 | inactive |
| O=S(=O)(NCC(c1ccco1)N1CCOCC1)c1cc(F)ccc1F (stereo unspecified) | inactive |
| CCCN(CCC)C(=O)C1CCCN(c2ncnc3c2nc2n3CCCCC2)C1 (stereo unspecified) | inactive |
| COc1ccc(S(=O)(=O)/N=C2\C=C(NS(=O)(=O)c3ccccc3)C(=O)c3ccccc32)cc1 | 15.8 µM (active) |
| Fc1ccc(CN2CCc3nc(Nc4ccccc4)ncc3C2)cc1F | inactive |
| O=C(CSc1nc(=O)n(Cc2cccnc2)c2c1CCC2)Nc1ccc(F)cc1F | inactive |
| O=C(CSc1nccn1-c1ccc(F)cc1)Nc1cccc2ccccc12 | inactive |
| Cc1ccc(C2CCN(C(=O)c3cnn(-c4ccccc4Cl)c3C3CCN(C(=O)OC(C)(C)C)CC3)C2)cc1 (stereo unspecified) | inactive |
| COCCNC(=O)c1cc(-c2cccc(Cl)c2)on1 | inactive |
| O=c1[nH]c2cc(Br)ccc2n2cccc12 | inactive |
| CCOC(=O)c1ccc(Nc2cc3ccccc3c(=O)[nH]2)cc1 | 17.8 µM (active) |
| C#CCOCCOCCOCCNc1nc(N2CCN(C(=O)C([C@@H](C)CC)n3cc(C(N)COC(=O)C(F)(F)F)nn3)CC2)nc(N2CCN(C(=O)[C@H](CCCCN)n3cc(C(N)CC(C)C)nn3)CC2)n1 (stereo partly specified) | inactive |
| O=C(NCC(c1cccnc1)N1CCc2ccccc21)c1cccc(C(F)(F)F)c1 (stereo unspecified) | inactive |

| Compound | Potency |
| --- | --- |
| CCOc1ccc(CCNC(=O)c2cc3c(=O)n(C)c4ccccc4c3n2C)cc1 | inactive |
| CC1Cc2cc(S(=O)(=O)CCC(=O)Nc3ccc(F)c(Cl)c3)ccc2N1C(=O)C1CC1 (stereo unspecified) | inactive |
| Cc1c(-c2nsc(NC(=O)c3cccc(Cl)c3)n2)nnn1-c1ccccc1C(F)(F)F | inactive |
| COc1ccc(-c2nc(Cn3c(=O)cc(C)c4c(C)nn(-c5ccccc5)c43)c(C)o2)c(OC)c1 | inactive |
| Cc1onc(-c2ccc(F)cc2F)c1C(=O)Nc1cccc(C(F)(F)F)c1 | inactive |
| O=C(Cn1cnc2c(oc3ccccc32)c1=O)Nc1ccc(OC(F)(F)F)cc1 | inactive |
| Cc1ccc(-c2nn(-c3ccccc3)cc2/C=C2\SC(=S)N(CCCCCC(=O)O)C2=O)o1 | 7.08 µM (active) |
| CCOc1cc(C(=O)NCCc2csc3nc(-c4ccc(C)cc4)nn23)cc(OCC)c1OCC | inactive |
| COc1ccc(CCNC(=O)c2cc3cccc4c3n2CC(C)S4)c(OC)c1OC (stereo unspecified) | inactive |
| Cc1ccc(NC(=O)NC(C)c2c(-n3cccc3)sc(C)c2C)c(C)c1 (stereo unspecified) | inactive |
| Cc1ccc(Cl)cc1N1CCN(C(=O)c2cccn3c(=O)c4cc(Cl)ccc4nc23)CC1 | inactive |
| CCOc1ccc(CNC(=O)c2cccc(Nc3nc4ccccc4n4nnnc34)c2)cc1OC | inactive |
| COc1ccc(-n2nc(C(=O)NCCc3ccc(Cl)cc3)c3c4ccccc4n(C)c3c2=O)cc1Cl | inactive |
| Cc1ccc(S(=O)(=O)/N=S(\C)C(C)C)cc1 (stereo unspecified) | inactive |
| CCc1nn(CC(=O)N2CCN(c3cccc(C(F)(F)F)c3)CC2)c(=O)c2cc3occc3n12 | inactive |
| CCN(CC)CCCC(C)n1c2nc(=O)[nH]c(=O)c-2nc2cc(Cl)ccc21 (stereo unspecified) | 25.1 µM (active) |
| CCC(=O)N1c2ccccc2CC1C(=O)N1CCN(c2ccccc2F)CC1 (stereo unspecified) | inactive |
| Cc1cccc(-c2nc(SCC(=O)Nc3cc(C)on3)c3c(=O)n(C)c(=O)n(C)c3n2)c1 | inactive |
| COc1ccc(Cc2nc3ccc(C(=O)NCc4ccccc4Cl)cc3o2)cc1 | inactive |
| COc1ccc(CCNC(=O)c2nn(C)c3c2CSc2ccccc2-3)cc1OC | inactive |
| CCn1c(=O)c2cc(C(=O)NCCc3ccc(Cl)cc3)sc2c2ccccc21 | inactive |
| CCN(Cc1ccccc1)C(=O)c1cn(-c2cccc(OC)c2)c(=O)c2ccccc12 | inactive |
